Test results: the supplement of paper PMC11732987, “Enantioselective OTUD7B fragment discovery through chemoproteomics screening and high-throughput optimisation” (Communications Chemistry, 2025)

How the values were obtained:
Assay in all cases: log2 ratio of Biotin-Ahx-Ub-VS probe labelling (fragment/DMSO); higher = less target engagement (more negative = stronger competition), active = hit call of the paper (q ≤ 0.05, log2 ratio ≤ -1)
Conditions in all cases: compound concentration: 200 uM; treatment time: 3 h
USP42 = target: T1, USP42 (UniProt Q9H9J4)
T1 sequence (whole entry): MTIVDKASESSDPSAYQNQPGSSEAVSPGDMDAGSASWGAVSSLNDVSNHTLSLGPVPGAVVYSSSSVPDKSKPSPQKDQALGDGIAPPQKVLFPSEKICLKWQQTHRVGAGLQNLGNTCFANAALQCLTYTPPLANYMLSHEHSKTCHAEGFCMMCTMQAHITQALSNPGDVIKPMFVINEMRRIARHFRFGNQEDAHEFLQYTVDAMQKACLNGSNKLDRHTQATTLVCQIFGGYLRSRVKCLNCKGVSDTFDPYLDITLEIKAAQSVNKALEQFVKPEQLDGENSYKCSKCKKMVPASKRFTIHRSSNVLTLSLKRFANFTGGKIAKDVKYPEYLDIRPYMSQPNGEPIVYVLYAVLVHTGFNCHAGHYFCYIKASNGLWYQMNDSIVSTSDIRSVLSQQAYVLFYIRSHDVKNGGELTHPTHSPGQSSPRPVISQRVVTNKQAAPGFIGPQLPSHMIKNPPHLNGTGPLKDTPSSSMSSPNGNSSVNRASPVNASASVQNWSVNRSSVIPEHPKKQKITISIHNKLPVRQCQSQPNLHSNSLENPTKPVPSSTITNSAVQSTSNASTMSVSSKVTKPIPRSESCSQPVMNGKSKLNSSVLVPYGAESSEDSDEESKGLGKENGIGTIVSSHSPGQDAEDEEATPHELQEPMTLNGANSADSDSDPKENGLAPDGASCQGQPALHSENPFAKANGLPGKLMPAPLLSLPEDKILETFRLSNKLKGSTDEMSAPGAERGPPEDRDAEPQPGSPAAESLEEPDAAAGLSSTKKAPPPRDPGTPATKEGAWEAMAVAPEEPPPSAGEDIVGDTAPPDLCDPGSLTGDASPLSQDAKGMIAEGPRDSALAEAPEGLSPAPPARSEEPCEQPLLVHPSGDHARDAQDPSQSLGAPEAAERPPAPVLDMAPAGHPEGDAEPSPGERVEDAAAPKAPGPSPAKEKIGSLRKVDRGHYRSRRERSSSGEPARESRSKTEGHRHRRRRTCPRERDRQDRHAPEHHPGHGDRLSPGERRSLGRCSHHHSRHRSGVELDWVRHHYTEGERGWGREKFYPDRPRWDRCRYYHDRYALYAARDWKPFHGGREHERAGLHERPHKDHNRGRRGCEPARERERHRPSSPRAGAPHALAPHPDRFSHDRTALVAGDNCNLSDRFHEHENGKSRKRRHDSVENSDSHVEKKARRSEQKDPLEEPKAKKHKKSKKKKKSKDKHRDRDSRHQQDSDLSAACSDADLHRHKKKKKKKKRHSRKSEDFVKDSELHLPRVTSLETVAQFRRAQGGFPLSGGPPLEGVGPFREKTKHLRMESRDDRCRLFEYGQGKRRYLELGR
How it was run: (§1)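 Labelling with Biotin-Ahx-Ub-VS (0.5 µM final, 1 h) followed a 3 h triplicate treatment of HEK293T lysate (495 µg per sample, Tris/CHAPS/IGEPAL buffer with protease inhibitors) with fragment at 200 µM or vehicle. Labelled DUBs were NeutrAvidin-enriched, digested with LysC and trypsin, and run by diaPASEF LC-MS/MS. The values, average log2 fragment/vehicle ratios by unpaired t-test, come from global-median-normalised Spectronaut label-free quantities. Proteins with ≥2 unique peptides were used.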

USP46 = USP46 (UniProt P62068)
How it was run: as §1

USP47 = target: T2, USP47 (UniProt Q96K76)
T2 sequence (whole entry): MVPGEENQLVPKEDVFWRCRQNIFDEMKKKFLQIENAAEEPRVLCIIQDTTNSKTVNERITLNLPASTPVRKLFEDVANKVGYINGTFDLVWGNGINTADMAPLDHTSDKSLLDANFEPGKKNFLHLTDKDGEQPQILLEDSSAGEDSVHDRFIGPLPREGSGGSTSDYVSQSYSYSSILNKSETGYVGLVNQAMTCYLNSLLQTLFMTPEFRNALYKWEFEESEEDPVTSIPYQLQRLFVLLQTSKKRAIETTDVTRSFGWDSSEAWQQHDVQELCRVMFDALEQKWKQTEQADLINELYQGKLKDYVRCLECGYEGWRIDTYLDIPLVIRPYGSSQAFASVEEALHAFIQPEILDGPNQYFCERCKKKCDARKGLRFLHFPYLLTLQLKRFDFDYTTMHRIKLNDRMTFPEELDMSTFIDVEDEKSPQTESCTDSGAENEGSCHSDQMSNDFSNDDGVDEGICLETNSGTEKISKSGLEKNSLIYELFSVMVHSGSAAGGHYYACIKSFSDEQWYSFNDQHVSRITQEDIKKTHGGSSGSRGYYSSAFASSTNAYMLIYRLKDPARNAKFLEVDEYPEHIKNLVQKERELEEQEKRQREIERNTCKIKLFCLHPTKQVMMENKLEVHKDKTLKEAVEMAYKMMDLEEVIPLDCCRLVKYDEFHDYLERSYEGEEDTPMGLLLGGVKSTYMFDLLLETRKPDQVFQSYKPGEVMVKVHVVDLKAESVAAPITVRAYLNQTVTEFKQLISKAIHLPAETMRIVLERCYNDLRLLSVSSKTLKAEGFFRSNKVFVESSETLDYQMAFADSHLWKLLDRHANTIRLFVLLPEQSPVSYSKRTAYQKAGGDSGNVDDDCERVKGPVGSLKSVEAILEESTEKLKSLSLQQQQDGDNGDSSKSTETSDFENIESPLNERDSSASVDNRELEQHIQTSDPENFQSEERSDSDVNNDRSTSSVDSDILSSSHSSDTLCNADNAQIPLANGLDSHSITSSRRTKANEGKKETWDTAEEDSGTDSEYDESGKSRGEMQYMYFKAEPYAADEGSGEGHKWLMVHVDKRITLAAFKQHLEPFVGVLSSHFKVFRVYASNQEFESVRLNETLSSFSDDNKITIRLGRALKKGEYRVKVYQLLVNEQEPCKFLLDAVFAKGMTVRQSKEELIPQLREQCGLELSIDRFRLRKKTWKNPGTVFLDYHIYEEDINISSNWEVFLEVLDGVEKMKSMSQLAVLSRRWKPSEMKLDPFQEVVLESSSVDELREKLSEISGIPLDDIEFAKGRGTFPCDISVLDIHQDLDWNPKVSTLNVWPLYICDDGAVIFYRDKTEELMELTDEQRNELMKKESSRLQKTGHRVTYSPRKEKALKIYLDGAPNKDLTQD
How it was run: as §1

USP48 = target: T3, USP48 (UniProt Q86UV5)
T3 sequence (whole entry): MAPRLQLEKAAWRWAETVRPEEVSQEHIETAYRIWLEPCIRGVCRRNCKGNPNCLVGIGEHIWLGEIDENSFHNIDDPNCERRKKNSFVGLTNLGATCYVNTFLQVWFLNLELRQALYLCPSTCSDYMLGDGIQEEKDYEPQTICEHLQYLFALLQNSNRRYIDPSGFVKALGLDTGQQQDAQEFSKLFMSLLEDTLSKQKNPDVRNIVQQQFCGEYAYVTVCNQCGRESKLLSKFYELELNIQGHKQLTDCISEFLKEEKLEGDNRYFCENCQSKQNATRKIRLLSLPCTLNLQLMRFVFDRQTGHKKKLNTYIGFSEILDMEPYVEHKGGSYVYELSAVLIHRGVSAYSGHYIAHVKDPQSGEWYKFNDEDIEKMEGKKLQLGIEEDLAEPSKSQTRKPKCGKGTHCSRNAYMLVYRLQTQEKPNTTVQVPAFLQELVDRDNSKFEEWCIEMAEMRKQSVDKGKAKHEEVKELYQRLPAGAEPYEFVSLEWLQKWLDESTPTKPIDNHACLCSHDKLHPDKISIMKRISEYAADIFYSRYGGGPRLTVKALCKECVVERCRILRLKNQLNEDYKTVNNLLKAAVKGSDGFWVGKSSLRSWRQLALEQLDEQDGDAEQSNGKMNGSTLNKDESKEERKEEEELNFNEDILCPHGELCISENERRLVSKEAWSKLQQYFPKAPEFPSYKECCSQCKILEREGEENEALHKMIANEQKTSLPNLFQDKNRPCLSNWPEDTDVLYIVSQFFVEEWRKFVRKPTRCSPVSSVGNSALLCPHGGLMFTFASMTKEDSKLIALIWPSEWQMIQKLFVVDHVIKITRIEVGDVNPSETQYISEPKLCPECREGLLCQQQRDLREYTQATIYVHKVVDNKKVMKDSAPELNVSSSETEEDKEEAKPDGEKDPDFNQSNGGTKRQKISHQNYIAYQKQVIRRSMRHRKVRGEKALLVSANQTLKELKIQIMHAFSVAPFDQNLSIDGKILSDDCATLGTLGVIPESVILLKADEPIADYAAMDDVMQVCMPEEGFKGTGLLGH
How it was run: as §1

USP5 = target: T4, USP5 (UniProt P45974)
T4 sequence (whole entry): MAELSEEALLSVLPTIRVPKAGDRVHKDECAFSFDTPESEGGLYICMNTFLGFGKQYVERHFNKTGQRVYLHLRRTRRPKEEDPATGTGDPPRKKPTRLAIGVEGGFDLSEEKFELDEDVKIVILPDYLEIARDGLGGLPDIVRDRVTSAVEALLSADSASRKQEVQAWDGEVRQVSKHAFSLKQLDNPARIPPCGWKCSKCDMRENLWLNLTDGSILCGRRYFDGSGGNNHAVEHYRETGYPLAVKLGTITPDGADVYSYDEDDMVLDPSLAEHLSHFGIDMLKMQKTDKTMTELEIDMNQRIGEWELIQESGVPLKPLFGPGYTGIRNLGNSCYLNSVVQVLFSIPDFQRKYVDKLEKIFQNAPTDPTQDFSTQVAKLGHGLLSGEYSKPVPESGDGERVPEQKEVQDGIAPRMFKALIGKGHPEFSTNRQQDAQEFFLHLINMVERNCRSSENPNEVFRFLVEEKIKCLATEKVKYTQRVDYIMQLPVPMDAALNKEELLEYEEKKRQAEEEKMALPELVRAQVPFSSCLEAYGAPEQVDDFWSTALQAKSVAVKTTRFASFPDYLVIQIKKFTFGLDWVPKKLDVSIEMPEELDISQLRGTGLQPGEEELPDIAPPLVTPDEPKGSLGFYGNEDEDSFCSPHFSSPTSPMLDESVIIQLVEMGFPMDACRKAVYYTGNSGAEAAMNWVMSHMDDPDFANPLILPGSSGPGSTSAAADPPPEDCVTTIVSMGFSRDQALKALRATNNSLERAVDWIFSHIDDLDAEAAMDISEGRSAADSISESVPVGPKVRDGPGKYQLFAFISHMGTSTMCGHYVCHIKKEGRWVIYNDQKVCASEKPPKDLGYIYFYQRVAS
How it was run: as §1

USP54 = USP54 (UniProt Q70EL1)
How it was run: as §1

USP7 = USP7 (UniProt Q93009)
How it was run: as §1

USP8 = target: T5, USP8 (UniProt P40818)
T5 sequence (whole entry): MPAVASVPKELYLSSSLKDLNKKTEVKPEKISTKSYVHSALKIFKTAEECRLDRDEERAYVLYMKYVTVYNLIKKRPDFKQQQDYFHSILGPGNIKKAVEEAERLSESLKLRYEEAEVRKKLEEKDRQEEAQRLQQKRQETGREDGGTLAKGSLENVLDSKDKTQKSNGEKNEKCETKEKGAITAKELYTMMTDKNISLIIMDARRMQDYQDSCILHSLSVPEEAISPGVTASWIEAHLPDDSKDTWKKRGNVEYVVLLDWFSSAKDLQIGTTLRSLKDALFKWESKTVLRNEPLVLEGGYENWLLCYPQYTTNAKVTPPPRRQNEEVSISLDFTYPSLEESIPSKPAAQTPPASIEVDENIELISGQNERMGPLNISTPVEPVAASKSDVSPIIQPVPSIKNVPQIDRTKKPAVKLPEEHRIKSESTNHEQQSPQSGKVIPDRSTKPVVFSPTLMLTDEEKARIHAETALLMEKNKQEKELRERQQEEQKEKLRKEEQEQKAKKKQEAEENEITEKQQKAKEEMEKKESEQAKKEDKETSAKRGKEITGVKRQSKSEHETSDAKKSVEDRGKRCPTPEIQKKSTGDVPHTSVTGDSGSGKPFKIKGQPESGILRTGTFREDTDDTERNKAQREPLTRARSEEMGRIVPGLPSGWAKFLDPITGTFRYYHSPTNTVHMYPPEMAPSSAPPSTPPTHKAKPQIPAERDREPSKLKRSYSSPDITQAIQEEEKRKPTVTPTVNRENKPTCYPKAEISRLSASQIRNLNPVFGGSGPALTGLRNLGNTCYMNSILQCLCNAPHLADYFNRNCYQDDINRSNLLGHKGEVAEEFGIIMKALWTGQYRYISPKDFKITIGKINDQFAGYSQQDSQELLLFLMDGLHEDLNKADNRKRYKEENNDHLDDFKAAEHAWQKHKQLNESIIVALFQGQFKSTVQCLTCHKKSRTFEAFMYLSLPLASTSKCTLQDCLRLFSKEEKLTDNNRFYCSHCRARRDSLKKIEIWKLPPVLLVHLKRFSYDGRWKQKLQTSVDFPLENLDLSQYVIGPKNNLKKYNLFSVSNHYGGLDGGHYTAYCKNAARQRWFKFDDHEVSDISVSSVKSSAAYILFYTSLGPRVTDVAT
How it was run: as §1

USP9X = USP9X (UniProt Q93008)
How it was run: as §1

UniProt O00487 = target: UniProt O00487
How it was run: as §1

Measured: log2 ratio of Biotin-Ahx-Ub-VS probe labelling

Sequence of USP7 (Q93009 whole entry, looked up): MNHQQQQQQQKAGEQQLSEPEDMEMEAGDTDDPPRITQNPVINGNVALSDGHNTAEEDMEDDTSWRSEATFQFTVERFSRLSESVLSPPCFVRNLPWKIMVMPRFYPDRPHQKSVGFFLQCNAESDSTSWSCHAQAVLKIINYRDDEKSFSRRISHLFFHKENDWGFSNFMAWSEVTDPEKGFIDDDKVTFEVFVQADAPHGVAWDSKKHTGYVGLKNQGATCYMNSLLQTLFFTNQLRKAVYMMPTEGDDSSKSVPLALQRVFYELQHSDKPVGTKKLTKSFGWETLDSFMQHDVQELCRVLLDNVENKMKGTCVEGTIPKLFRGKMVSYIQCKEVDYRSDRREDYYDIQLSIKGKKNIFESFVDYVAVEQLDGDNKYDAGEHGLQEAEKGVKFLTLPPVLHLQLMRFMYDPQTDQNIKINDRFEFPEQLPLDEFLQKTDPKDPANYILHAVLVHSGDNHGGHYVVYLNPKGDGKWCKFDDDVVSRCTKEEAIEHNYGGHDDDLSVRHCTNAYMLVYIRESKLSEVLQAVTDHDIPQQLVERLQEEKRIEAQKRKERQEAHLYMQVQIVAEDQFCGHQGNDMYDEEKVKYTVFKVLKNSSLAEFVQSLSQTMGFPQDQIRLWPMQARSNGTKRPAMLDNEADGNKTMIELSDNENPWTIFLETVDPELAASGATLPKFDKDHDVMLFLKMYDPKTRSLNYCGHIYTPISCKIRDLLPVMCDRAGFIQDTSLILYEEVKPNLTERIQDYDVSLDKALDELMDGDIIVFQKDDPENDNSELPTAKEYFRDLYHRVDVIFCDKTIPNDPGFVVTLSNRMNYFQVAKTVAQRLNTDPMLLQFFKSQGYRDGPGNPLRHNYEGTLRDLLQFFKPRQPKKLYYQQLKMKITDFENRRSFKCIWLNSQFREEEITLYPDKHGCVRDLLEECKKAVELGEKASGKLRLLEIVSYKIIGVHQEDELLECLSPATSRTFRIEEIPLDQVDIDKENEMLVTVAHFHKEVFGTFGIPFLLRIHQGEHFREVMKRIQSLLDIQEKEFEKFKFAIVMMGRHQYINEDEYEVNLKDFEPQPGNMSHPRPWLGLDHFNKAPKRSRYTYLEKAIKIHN
Sequence of USP46 (P62068 whole entry): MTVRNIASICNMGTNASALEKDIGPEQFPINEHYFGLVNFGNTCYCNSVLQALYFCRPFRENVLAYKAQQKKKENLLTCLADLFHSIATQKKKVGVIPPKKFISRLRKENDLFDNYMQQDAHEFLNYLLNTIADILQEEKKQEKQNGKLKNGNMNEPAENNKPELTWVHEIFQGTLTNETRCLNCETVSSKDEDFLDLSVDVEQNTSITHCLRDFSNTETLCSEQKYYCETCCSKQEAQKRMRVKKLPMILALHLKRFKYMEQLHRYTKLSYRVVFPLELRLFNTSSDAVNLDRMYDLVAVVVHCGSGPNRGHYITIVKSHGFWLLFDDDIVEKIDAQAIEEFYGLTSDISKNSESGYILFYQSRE
Sequence of USP9X (Q93008 whole entry): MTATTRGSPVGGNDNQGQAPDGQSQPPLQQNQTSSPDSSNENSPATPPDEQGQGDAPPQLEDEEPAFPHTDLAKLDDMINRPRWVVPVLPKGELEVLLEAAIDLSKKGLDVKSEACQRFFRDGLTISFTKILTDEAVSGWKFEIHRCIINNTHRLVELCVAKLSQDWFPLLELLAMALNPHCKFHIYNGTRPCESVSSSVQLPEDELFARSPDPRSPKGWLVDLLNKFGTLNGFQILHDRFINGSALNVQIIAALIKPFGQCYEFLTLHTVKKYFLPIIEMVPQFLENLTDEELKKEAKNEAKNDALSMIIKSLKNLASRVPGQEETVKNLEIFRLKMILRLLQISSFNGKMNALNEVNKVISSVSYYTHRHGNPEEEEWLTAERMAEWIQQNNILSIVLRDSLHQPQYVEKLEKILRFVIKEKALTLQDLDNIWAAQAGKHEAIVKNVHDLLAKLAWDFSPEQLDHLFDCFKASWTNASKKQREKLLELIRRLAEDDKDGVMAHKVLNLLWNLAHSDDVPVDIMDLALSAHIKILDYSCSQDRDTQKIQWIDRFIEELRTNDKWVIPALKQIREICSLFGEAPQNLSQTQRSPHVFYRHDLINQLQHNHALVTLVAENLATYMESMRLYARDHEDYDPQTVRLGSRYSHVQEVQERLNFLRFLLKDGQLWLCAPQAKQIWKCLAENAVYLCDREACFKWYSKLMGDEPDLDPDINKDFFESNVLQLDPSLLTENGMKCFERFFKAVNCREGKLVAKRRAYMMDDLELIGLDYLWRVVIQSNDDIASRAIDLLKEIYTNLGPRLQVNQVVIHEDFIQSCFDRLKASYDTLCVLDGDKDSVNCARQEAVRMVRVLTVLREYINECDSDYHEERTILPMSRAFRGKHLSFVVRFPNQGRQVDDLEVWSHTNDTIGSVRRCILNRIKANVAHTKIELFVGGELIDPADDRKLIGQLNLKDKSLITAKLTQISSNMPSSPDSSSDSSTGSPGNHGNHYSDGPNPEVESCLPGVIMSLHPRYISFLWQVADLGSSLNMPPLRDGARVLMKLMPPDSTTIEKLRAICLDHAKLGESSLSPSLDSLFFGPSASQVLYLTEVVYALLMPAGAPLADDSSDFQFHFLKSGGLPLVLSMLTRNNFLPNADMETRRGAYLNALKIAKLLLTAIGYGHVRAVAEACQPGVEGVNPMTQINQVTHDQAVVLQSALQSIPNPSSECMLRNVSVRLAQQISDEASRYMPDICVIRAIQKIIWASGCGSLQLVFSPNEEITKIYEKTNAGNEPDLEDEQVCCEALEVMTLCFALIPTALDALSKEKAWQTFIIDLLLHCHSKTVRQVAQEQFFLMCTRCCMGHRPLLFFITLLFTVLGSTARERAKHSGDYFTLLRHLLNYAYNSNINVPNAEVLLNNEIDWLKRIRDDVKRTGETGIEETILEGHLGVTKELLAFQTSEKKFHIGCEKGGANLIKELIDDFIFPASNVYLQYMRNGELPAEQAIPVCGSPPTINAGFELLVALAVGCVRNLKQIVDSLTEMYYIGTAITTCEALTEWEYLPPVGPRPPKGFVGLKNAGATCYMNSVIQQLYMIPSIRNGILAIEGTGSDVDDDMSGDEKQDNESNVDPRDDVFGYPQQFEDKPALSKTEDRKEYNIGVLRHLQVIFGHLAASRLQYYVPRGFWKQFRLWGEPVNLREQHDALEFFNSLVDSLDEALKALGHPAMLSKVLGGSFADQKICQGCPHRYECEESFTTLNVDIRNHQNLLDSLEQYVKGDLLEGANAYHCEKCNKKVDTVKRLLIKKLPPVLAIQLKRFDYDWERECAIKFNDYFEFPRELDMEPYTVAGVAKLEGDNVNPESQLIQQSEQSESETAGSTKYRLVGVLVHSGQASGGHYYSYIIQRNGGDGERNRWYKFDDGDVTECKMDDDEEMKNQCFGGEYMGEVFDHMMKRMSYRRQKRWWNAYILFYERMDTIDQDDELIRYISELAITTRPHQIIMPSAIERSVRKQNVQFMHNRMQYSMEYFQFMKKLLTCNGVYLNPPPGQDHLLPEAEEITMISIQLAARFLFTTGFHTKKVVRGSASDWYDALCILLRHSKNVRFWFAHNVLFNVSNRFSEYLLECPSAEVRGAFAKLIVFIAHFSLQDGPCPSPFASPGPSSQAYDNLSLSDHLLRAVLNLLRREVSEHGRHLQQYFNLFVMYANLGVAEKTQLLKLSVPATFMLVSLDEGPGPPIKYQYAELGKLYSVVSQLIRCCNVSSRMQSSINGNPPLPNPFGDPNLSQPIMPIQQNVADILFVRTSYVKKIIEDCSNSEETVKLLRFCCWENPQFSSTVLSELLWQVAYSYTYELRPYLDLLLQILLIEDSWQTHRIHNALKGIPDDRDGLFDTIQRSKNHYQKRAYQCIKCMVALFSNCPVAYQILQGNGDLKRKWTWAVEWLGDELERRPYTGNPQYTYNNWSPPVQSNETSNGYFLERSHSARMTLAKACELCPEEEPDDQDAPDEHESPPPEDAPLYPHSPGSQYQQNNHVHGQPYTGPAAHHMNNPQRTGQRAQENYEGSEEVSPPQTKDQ
Sequence of UniProt O00487 (O00487 whole entry): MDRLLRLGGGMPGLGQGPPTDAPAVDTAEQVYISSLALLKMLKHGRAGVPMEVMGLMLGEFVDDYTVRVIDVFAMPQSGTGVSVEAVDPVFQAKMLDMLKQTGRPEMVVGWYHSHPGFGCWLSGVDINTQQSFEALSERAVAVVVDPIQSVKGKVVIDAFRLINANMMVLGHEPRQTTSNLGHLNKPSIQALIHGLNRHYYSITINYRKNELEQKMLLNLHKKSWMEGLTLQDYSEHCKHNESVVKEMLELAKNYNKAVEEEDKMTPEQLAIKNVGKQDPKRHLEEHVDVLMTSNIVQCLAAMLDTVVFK

CCC1c2ccsc2CCN1C(=O)CCl (stereo not given)
active: USP7 -1.23
inactive: USP42 0.624 | USP46 -0.333 | USP47 -0.618 | USP48 -0.725 | USP5 -0.159 | USP54 -0.451 | USP8 -0.157 | USP9X -0.309 | UniProt O00487 -0.0357
